# Experimental data published in PubChem BioAssay AID1628 (Sanford-Burnham Center for Chemical Genomics, 2009).
# Among all 190,000 compounds or so, about 930 (0.49%) were called active. The list shows a part of the results. Results with a measured potency or affinity are listed apart. Unmarked numbers belong to inactive results.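 Rule for the calls: active = z-score of insulin promoter reporter brightness in nuclei below -3 at 5 µM, with at least 500 cells counted; inconclusive = wells with under 500 cells, flagged as toxic or sparse; inactive = the rest.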
# Assay: decrease of insulin promoter-GFP reporter – imaging, high-content screening, mouse beta cells (AID 1628)
# Conditions: MIN6 insulin promoter GFP reporter, at 5 µM, hits give low values
row,SMILES,z-score
1,Cc1ccc(C(=O)Nc2ccccc2C(=O)NCc2ccco2)cc1S(=O)(=O)N1CCCCC1,-3.27 (active)
2,Cc1nn(-c2c(Cl)cc(Cl)cc2Cl)c(=O)c2ccccc12,3.38
3,CC1CCN(C(=O)c2cc3nc(C4CC4)cc(C(F)(F)F)n3n2)CC1,-0.53
4,Cc1noc(C)c1COc1cccc(C(=O)OC(C)C(=O)Nc2c(C)n(C)n(-c3ccccc3)c2=O)c1 (stereo not drawn),1.6
5,O=C(c1csc2ccccc12)N1CCCCCC1,-4.36 (active)
6,CC(=O)N1CCN(Cc2nc3cc(NC(=O)c4ccccc4)ccc3n2C)CC1,3.37
7,CCCN1C(=O)/C(=C/c2c(NCCCOC(C)C)nc3c(C)cccn3c2=O)SC1=S,11.2
8,Cc1ccc(-n2c(O)c(/C=N/NC(=O)C3COc4ccccc4O3)c3ccccc3c2=O)cc1 (stereo not drawn),3.14
9,COC(=O)c1cnn2c(C(F)(F)F)cc(-c3ccc(F)cc3)nc12,4.23
10,CCc1ccc(NC(=S)Nc2ccc3cn[nH]c3c2)cc1,-5.26 (active)
11,COc1ccc(-c2nnc(SCC(=O)N(Cc3ccccc3)C(C)(C)C)o2)cc1OC,-5.96 (active)
12,O=S(=O)(NCc1csc(-c2ccccc2)n1)c1ccc(Cl)s1,0.86
13,C=CCSc1nnc(C)c(/C=C/Nc2ccc(Cl)cc2)n1,5.19
14,COc1ccccc1N1CCN(Cc2nc(N)nc(Nc3ccccc3)n2)CC1,-3.17 (active)
15,CCN(CC)C(=O)Oc1cc(=O)n(C)c2ccccc12,-3.24 (active)
16,COc1ccc(N=C2NC(=O)S/C2=C\c2ccc(N(C)C)cc2)cc1,3.4
17,CCOC(=O)c1ccc(NC(=O)COc2ccc(S(=O)(=O)NC(C)CC)cc2)cc1 (stereo not drawn),3.08
18,N#C/C(=C\c1ccc(N2CCCCC2)o1)C(N)=O,7.37
19,CC(C)C(c1nnnn1C1CCCC1)N1CCOCC1 (stereo not drawn),3.02
20,Cc1cc(C(=O)CSc2nnnn2-c2ccccc2)c(C)n1CC1CCCO1 (stereo not drawn),-1.4
21,CC(=O)Nc1ccc2nc(NC(=O)COc3ccccc3C)sc2c1,2.47
22,CCN(CC)c1ccc(/C=C2/SC(=O)N(C(C)C)C2=O)o1,17.3
23,O=C(NCc1cccs1)c1ccc(N2CCCCC2)nc1,3.41
24,CCc1ccc(NC(=O)c2c(C(=O)Nc3ccccc3)sc3nc(C)cc(=O)n23)cc1,-3.57 (active)
25,CC(Cc1c[nH]c2ccccc12)C(=O)O (stereo not drawn),0

row,SMILES,z-score
1,COc1ccc(CC(=S)N2CCOCC2)cc1,-4.87 (active)
2,COc1cc(N2CCCC2)c(OC)cc1/C=c1/sc2nc3ccccc3n2c1=O,16.8
3,N#Cc1ccsc1NC(=O)COC(=O)c1ccc2ccccc2c1,-6.27 (active)
4,COc1ccc(-c2csc(NC(=O)c3ccccc3NS(=O)(=O)c3ccc(F)c(F)c3)n2)cc1,-4.95 (active)
5,CN1CCN(CC(=O)Nc2sc3c(c2C#N)CCC(C(C)(C)C)C3)CC1 (stereo not drawn),-3.27 (active)
6,COc1cccc(CN2CCN(C3CCN(c4cccc(C)c4C)CC3)CC2CCO)c1 (stereo not drawn),-8.37 (active)
7,COc1ccc(CCNc2ncnc3cc(OC)c(OC)cc23)cc1OC,-3.22 (active)
8,O=C(C1=C[C@H](C2CC2)C[C@H](OCCCCO)O1)N1CCN(Cc2ccccc2)CC1,3.72
9,CC1CC(=O)C2=C(C1)OC(N)=C(C#N)C2c1coc2ccccc2c1=O (stereo not drawn),3.02
10,CC(C)c1ccc(/C=N/NC(=O)c2cccc(Cl)c2)cc1,-3.75 (active)
11,Cc1cccc(NC(=S)NNC(=O)c2csc(C(C)C)c2)c1,1.31
12,CCOc1cc(/C=N/Nc2nc3ccccc3[nH]2)cc(Br)c1OCC(=O)N(C)C,-3.72 (active)
13,COc1cnc(-c2ccccn2)nc1NC(C)C,-4.73 (active)
14,COc1ccc(C2C(C(C)=O)=C(C)N=c3s/c(=C\c4cc(C)n(C)c4C)c(=O)n32)c(OC)c1 (stereo not drawn),8.76
15,O=C1c2cccc3c(O)ccc(c23)C(=O)N1Cc1ccccc1,5.05
16,O=C(CSc1ccccn1)Nc1cccc2ccccc12,2.55
17,O=[N+]([O-])c1ccc(N2N=C(c3ccco3)CC2c2ccccc2)cc1 (stereo not drawn),3.05
18,CCOc1ccc(C2=C(C=Nc3c(C)n(C)n(-c4ccccc4)c3=O)C(c3ccc(F)cc3)c3ccccc3O2)cc1 (stereo not drawn),-4.16 (active)
19,COc1ccc(N(C(=O)Cc2cccs2)C2C=CS(=O)(=O)C2)cc1 (stereo not drawn),3.14
20,NC(=S)n1[nH]c(-c2ccc([N+](=O)[O-])cc2)c(N=Nc2ccc(Cl)cc2)c1=O,-5.03 (active)
21,CCCc1nc2ccc(NC(C)=O)cc2c(=O)n1Cc1ccc(Cl)cc1,3.64
22,Cc1ccc(NS(=O)(=O)c2ccc(CCC(=O)O)cc2)cc1,1.37
23,O=C(O)c1cc([N+](=O)[O-])c(NCCC2=CCCCC2)c([N+](=O)[O-])c1,0.74
24,Cc1ccc(-c2nnc(Cc3ccc([N+](=O)[O-])cc3)o2)cc1,2.29
25,O=C(COc1ccc(Cl)cc1)NCc1nnc(SCC(=O)NC2CCCCC2)o1,3.28

row,SMILES,z-score
1,CCCNC(=O)Cn1c(-c2ccc(F)cc2)cc(C(=O)OCC)c1C,0.89
2,CCOC(=O)/C(=C/C=C1\Sc2cc(OCC)c(OCC)cc2N1CC)C(C)=O,16.2
3,CCCn1nc2cc(C(=O)NCc3ccccc3)ccc2c1OCC,4.73
4,Cc1noc(C)c1CS(=O)(=O)c1ccc(Br)cc1,3.18
5,COc1ccc(CCn2c(C3CCCCC3)nc3c(c(=O)c4ccccc4n3C)c2=O)cc1,-3.39 (active)
6,CCN(CC)c1ccc2cc(-c3nc4ccccc4[nH]3)c(=O)oc2c1,17.2
7,CCC(=O)NC(c1cccs1)c1cc(Cl)c2cccnc2c1O (stereo not drawn),-4.24 (active)
8,Cc1cc(C(=O)NCC(=O)OCC(=O)N2CCCCCC2)ccc1[N+](=O)[O-],-3.78 (active)
9,CC(C)(C)S(=O)(=O)c1ccccc1C(=O)O,-1.55
10,CCn1c(SCC(=O)Nc2cc(OC)c(OC)c(OC)c2)nnc1-c1cccs1,-4.1 (active)
11,Cc1ccc(-n2ncc(Br)c(Br)c2=O)cc1,-4.97 (active)
12,Cn1cc(C(N)=O)c2ccccc21,0.12
13,Cc1cnc(NC(=O)CN2CCN(c3ccccn3)CC2)s1,3.14
14,CCOC(=O)C1CCCN(CC(=O)Nc2c(C(=O)OC)[nH]c3ccc(C)cc23)C1 (stereo not drawn),-3.29 (active)
15,CN1CCN(C(=O)/C(=C\c2cccs2)NC(=O)c2ccco2)CC1,-6.33 (active)
16,Cn1c(/C(C#N)=C/c2ccc(-c3ccc(S(N)(=O)=O)cc3)o2)nc2ccccc21,4.53
17,Nc1nc(-c2ccc(Cl)cc2)c(N=Nc2ccc(S(=O)(=O)N3CCOCC3)cc2)s1,3.8
18,CCCCN(CC(=O)NCc1ccc(Cl)cc1)S(=O)(=O)c1ccc2c(c1)OCCO2,-4.37 (active)
19,N#Cc1ccc(-c2ccc(Cl)cc2)nc1SCC(=O)c1cccc(Cl)c1,6.91
20,Cc1cc(C)nc(N(C#N)CC(=O)N2CCC(C(N)=O)CC2)n1,1.53
21,O=C(CN1CCN(C(=O)c2ccco2)CC1)Nc1ccccc1-c1ccccc1,-4.53 (active)
22,COc1cc(OC)cc(C(=O)N2CCC(N3CCCCCC3)CC2)c1,1.84
23,O=C1S/C(=C\c2ccc(N3CCOCC3)o2)C(=O)N1Cc1c(F)cccc1Cl,14.9
24,CN1/C(=C\C=C(/C#N)C(=O)Nc2ccc(Cl)cc2)C(C)(C)c2ccccc21,8.8
25,CCOC(=O)c1sc(-c2ccccc2)cc1NC(=O)CSc1nnnn1C,-3.34 (active)

row,SMILES,z-score
1,CCCN1C(=O)S/C(=C/c2ccc(N3CCOCC3)o2)C1=O,14.8
2,COc1cc2c3nnc(-c4ccc(F)cc4)c-3cn(Cc3ccc(F)cc3)c2cc1OC,6.06
3,CCNc1c(N)c(=O)oc2ccccc12,-0.02
4,CC(C)(C)c1ccc(OCC(=O)Nc2ccc3c4c(cccc24)C(=O)NC3=O)cc1,5.3
5,C=CCN1C(=O)/C(=C/c2ccc(N(C)C)cc2)S/C1=N\c1nnc(CC)s1,14.1
6,Cc1cc(C)nc(NS(=O)(=O)c2ccc(NC(=O)c3ccc4c(c3)OCO4)cc2)n1,-0.38
7,COc1cc(C(=O)Oc2ccccc2/C=N/NC(=O)c2ccc(C)c(Cl)c2)cc(OC)c1OC,-5.2 (active)
8,CC(=O)Oc1cc2cccc(OC(C)=O)c(=O)c2c(OC(C)=O)c1OC(C)=O,-0.38
9,CCc1nc(C)cn1S(=O)(=O)c1cc(OC)c(C)cc1C,-4.29 (active)
10,COc1cccc(C(=O)Nc2ccccc2C(=O)N2CCCC2)c1,3.3
11,O=C(CSc1nc(Cc2ccccc2)nc2ccccc12)Nc1nc2c(s1)CCCC2,-3.54 (active)
12,O=c1c(N2CCOCC2)c(N2CCOCC2)c1=O,3.02
13,CCn1cc(C(=O)O)c(=O)c2cnc(N3CCN(C(=S)Nc4ccc(F)cc4)CC3)nc21,-3.18 (active)
14,CCOC(=O)C1=C(C)NC(=O)CC1c1cc2c(cc1[N+](=O)[O-])OCO2 (stereo not drawn),3.01
15,Cc1cc(N2CCC(C(=O)N3CCN(c4cccc(C)c4C)CC3)CC2)n2ncnc2n1,-4.36 (active)
16,Cc1cc(C)c(C#N)c(SCC2COc3ccccc3O2)n1 (stereo not drawn),3.48
17,COc1ccccc1NC(=S)N(Cc1ccc(C)cc1)Cc1ccccn1,1.92
18,COc1ccc(-c2nn(-c3ccccc3)cc2/C=C(\C#N)S(=O)(=O)c2ccccc2)cc1OC,-4.08 (active)
19,CCN(CC)c1ccc(/C=C(/C#N)C(=O)NC(C)C)o1,6.43
20,CC(/C=C/c1ccco1)=N\NC(=O)C(O)c1ccccc1 (stereo not drawn),-4.52 (active)
21,Cc1ccccc1NC(=O)c1cc(C(=O)c2cc(Cl)ccc2O)cn(-c2ccccc2C)c1=O,-3.14 (active)
22,Cc1nn(C)cc1CNC(=O)c1cc2n(n1)C(C(F)(F)F)CC(c1cccs1)N2 (stereo not drawn),-3.69 (active)
23,Nc1c(C(=O)c2ccc(Cl)cc2)sc2nsc(SCCN3CCOCC3)c12,4.91
